High-throughput results deposited in PubChem by National Center for Advancing Translational Sciences (NCATS).
Compounds with a hit are over-represented: about 2.4% of the library has one in this group of screens.
D2 ag-1: activates the human D2 dopamine receptor; P14416; HEK293 T-REx D2 cells, calcium flux agonist mode; activation, % at 2 µM; hit rate 0.53% among 340,000; AID 485358;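 active = activation over 3 SD above normal in the single-dose calcium agonist read, cut at about 30% in these data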; note: 0% is about no effect
Target sequence (P14416 whole entry, looked up): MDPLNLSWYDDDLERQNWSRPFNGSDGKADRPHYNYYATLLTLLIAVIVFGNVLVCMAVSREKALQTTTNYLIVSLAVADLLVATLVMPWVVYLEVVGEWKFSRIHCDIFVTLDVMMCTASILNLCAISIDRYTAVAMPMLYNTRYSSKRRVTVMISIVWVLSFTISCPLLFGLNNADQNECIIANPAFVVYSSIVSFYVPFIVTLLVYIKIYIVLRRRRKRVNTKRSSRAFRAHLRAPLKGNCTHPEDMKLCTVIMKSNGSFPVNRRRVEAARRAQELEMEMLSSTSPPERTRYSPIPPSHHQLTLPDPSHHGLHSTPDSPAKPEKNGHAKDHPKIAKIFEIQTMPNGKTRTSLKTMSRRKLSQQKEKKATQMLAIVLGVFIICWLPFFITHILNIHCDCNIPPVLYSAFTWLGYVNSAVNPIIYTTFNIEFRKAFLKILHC
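Agonism scored from kinetic calcium signal (1 read/sec, 180 s) following compound pin transfer, after a 10 s baseline. Cells: HEK293 Trex line expressing inducible D2 receptor coupled to calcium, dye-loaded after overnight culture at 30 C.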
D2 ag-2: human D2 receptor agonism in beta-arrestin assay. P14416. DiscoveRx PathHunter D2 beta-arrestin, luminescence, 90 min; 100% = 57 uM dopamine signal. activation, % (test concentration not listed). hit rate 0.084% among 360,000; in the data active = activation above about 40%; inconclusive = between about 15% and that limit
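Agonist mode: compounds alone added to overnight-plated D2 PathHunter cells for 90 min at 37 C, with 57 uM final dopamine (EC100) defining full response. Beta-arrestin recruitment detected by chemiluminescent reagent, read after 1 h at ambient temperature.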
D2 PAM-1: positively modulates the human D2 dopamine receptor allosterically. P14416. HEK293 T-REx D2, calcium flux, EC20 dopamine potentiation. potentiation, % at 10 µM. hit rate 0.34% among 340,000. AID 485347;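 active = potentiation over 3 SD above the plate norm, cut at about 30% in these data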; note: 0% is about no effect
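Tetracycline-induced Hek293 Trex D2 cells, force-coupled to calcium, loaded with no-wash calcium dye. Compound added with 180 s kinetic read for agonism, then EC20 dopamine and a further 180 s read for potentiation.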
D2 PAM-2: potentiates the human D2 dopamine receptor allosterically | P14416 | DiscoveRx D2 beta-arrestin cells, luminescence, 90 min; 100% = 57 uM dopamine signal | potentiation, % (concentration not given with the values) | hit rate 0.23% among 360,000 | AID 624464; in the data active = potentiation above about 50%; inconclusive = mostly about 30% to 49%
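D2 cells co-treated with compound plus 50 nM dopamine (EC20) for 90 min at 37 deg C to detect potentiation. Beta-arrestin recruitment was read as enzyme-fragment luminescence after 1 h at ambient temperature. Full response was set by 57 uM dopamine.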
D2 antag: antagonizes the human D2 dopamine receptor; HEK293 TREx D2 cells, calcium flux, dopamine EC80; inhibition, % at 10 µM; hit rate 2% among 340,000; in the data active = inhibition above about 30%; inactive = below that, where a call was filed; note: 0% is about no effect
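Inhibition of EC80 dopamine-driven calcium flux, recorded kinetically, defines activity here; cells are a tetracycline-induced HEK293 T-REx line expressing force-coupled D2.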
The depositor's hits bear a star.

Screening CCN(CC)CCNC(=O)c1ccc(Sc2ccc(C)cc2)c(NC(C)=O)c1 returned D2 ag-1 -0.6, D2 ag-2 -7.4, D2 PAM-1 -31.1, D2 PAM-2 -12.2 and D2 antag 53.6*.
For COc1cc(OC)cc(-n2c(=O)c3ccccc3n(Cc3ccccc3C#N)c2=O)c1 the results were D2 ag-1 0.2 and D2 PAM-1 13.2.
`CCn1c(CNc2ccc(Cl)cc2)nnc1SCCN1CCCCC1` gave D2 ag-1 -0.1, D2 ag-2 -2.5, D2 PAM-1 -26.9, D2 PAM-2 -52.6 and D2 antag 50.0*.
`CCN(CC)c1ccc(NC(=O)c2c(OC)cccc2OC)c(C)c1` gave D2 ag-1 0.6, D2 ag-2 -2.4, D2 PAM-1 -10.9, D2 PAM-2 -2.1 and D2 antag 33.6*.
Screening O=C(O)/C(=C\c1cccs1)Sc1nnc(-c2ccc(F)cc2)o1 returned D2 ag-1 1.1, D2 ag-2 -2.1, D2 PAM-1 0.8, D2 PAM-2 -2.8 and D2 antag 35.0*.
`COc1ccc(C(=O)C2CCN(C(=O)c3ccco3)CC2)cc1` gave D2 ag-1 -0.2, D2 ag-2 -2.9, D2 PAM-1 5.2, D2 PAM-2 -0.1 and D2 antag -12.6.
`COc1ccccc1Nc1nc(-c2sc(NC(=O)c3ccccc3)nc2C)cs1` gave D2 ag-1 0.6, D2 ag-2 -2.2, D2 PAM-1 -2.2, D2 PAM-2 -7.7 and D2 antag 9.2.
CCOC(=O)c1ccc[n+](CC(=O)Nc2cc(C(F)(F)F)ccc2Cl)c1 was read as D2 ag-1 0.0, D2 ag-2 -3.4, D2 PAM-1 -9.4, D2 PAM-2 -15.0 and D2 antag 52.5*.
`Nc1ccc2ncccc2c1N` gave D2 ag-2 1.7 and D2 PAM-2 20.0.
`CCc1cccc(OCC(=O)Nc2ccc(C)c(S(=O)(=O)N3CCCCCC3)c2)c1` gave D2 ag-1 1.3, D2 ag-2 -1.3, D2 PAM-1 1.3, D2 PAM-2 1.1 and D2 antag 31.4*.
For COc1ccc(S(=O)(=O)NCC2CCCO2)cc1NC(=O)c1ccccc1F (stereo not given) the results were D2 ag-1 0.2, D2 ag-2 -3.1, D2 PAM-1 -3.3, D2 PAM-2 -9.0 and D2 antag 35.6*.
For CC(OC(=O)c1c2c(nc3ccccc13)/C(=C\c1ccc3c(c1)OCO3)CCC2)C(=O)Nc1ccc(S(N)(=O)=O)cc1 (stereo not given) the results were D2 ag-1 99.9*, D2 ag-2 9.4, D2 PAM-1 7.1, D2 PAM-2 5.9 and D2 antag 8.0.
For Cc1c(OCC(=O)N[C@@H](CSCc2ccccc2)C(=O)O)ccc2c3c(c(=O)oc12)CCC3 the results were D2 ag-1 0.1, D2 ag-2 1.5, D2 PAM-1 17.3, D2 PAM-2 -5.1 and D2 antag 30.7*.
Screening CCN(CC)S(=O)(=O)c1cccc(C(=O)N/N=C2\CCCC(=O)C2)c1 returned D2 ag-1 4.1, D2 ag-2 -7.0, D2 PAM-1 -3.0, D2 PAM-2 -8.6 and D2 antag 16.8.
CCOC(=O)c1cccc(NC(=O)CNS(=O)(=O)c2cccs2)c1 was read as D2 ag-1 0.1, D2 ag-2 -2.8, D2 PAM-1 44.4*, D2 PAM-2 -4.3 and D2 antag 9.7.
`COc1cccc(NC(=O)c2nnn(Cc3ccc(OC)c(Br)c3)c2N)c1` gave D2 ag-1 0.1 and D2 PAM-1 8.9.
CN(CC(=O)Nc1ccc(S(=O)(=O)N2CCCC2)cc1)Cc1ccc(Cl)cc1Cl was read as D2 ag-1 0.3, D2 ag-2 inconclusive, D2 PAM-1 5.6, D2 PAM-2 63.8* and D2 antag 11.7.
Screening COc1ccc(CCn2c3c(c(=O)[nH]c2=O)C(NC(=O)c2ccccc2)(C(F)(F)F)C(=O)N3)cc1OC (stereo not given) returned D2 ag-1 0.4 and D2 PAM-1 -2.6.
For N#Cc1c(/N=C/c2ccc(Br)s2)sc2c1CCC2 the results were D2 ag-1 0.3, D2 ag-2 9.2, D2 PAM-1 3.0, D2 PAM-2 1.8 and D2 antag -30.4.
O=C1N=c2ccccc2=C1c1sc(=S)n(CC2CCCO2)c1O (stereo not given) was read as D2 ag-1 -2.2, D2 ag-2 13.3, D2 PAM-1 4.4, D2 PAM-2 107.6* and D2 antag 2.2.
`Cc1ccc(/C=C/C(=O)NCCCc2ccccc2)cc1` gave D2 ag-1 -1.4, D2 ag-2 -5.1, D2 PAM-1 9.4, D2 PAM-2 -20.5 and D2 antag -11.7.
Nc1ccc(C(=O)N/N=C2\CCCc3c2[nH]c2ccccc32)cc1 was read as D2 ag-2 -4.0 and D2 PAM-2 4.3.
COc1ccc(-c2sc(Nc3ccccc3)n[n+]2-c2ccc(F)cc2)cc1Br was read as D2 ag-1 1.7, D2 ag-2 -5.0, D2 PAM-1 -3.7, D2 PAM-2 -10.3 and D2 antag -9.0.
For COc1ccc2ccccc2c1/C=N/NC(=O)c1ccccc1F the results were D2 ag-1 2.6, D2 ag-2 -6.9, D2 PAM-1 2.8, D2 PAM-2 -12.9 and D2 antag -3.1.
For O=C(O)c1cc(-c2cccs2)nc2ccc(Br)cc12 the results were D2 ag-1 0.1, D2 PAM-1 0.4 and D2 antag 33.6*.
`Brc1cccc(C2Nc3cccc4cccc(c34)N2)c1` gave D2 ag-1 0.5, D2 ag-2 4.1, D2 PAM-1 12.3, D2 PAM-2 1.6 and D2 antag -2.8.
`O=C(/C=C/c1ccc(S(=O)(=O)N2CCOCC2)cc1)N1CCN(c2ccc(F)cc2)CC1` gave D2 ag-1 -1.7, D2 ag-2 1.5, D2 PAM-1 6.3, D2 PAM-2 -3.9 and D2 antag 5.1.
`Cc1ccc(NC(=O)CN2C(=O)CC(c3ccco3)Sc3ccccc32)cc1Cl` (stereo not given) gave D2 ag-1 -0.2 and D2 PAM-1 1.2.
`CC(C)N1CCc2c(sc(NC(=O)c3ccc(S(=O)(=O)N(C)C4CCCCC4)cc3)c2C(N)=O)C1` gave D2 ag-1 2.2 and D2 PAM-1 8.4.
For O=C(CNC1CCN(Cc2ccccc2)CC1)Nc1ccc(S(=O)(=O)N2CCCCC2)cc1 the results were D2 ag-1 0.1, D2 ag-2 -3.4, D2 PAM-1 -29.2, D2 PAM-2 -25.4 and D2 antag 37.0*.
For COc1ccccc1NC(=O)Cn1c(=O)c(CNc2ccccc2)cc2cc(OC)c(OC)cc21 the results were D2 ag-1 -0.2 and D2 PAM-1 5.6.
Screening Cc1cc(C)cc(NC(=O)C2CCN(c3cnccn3)CC2)c1 returned D2 ag-1 -1.0, D2 ag-2 -7.6, D2 PAM-1 -37.9, D2 PAM-2 -5.2 and D2 antag 33.0*.
CCOC(=O)c1ccc(Nc2nnc(C(C)(C)C)c(=O)[nH]2)cc1 was read as D2 ag-1 -0.1, D2 ag-2 -0.5, D2 PAM-1 0.1, D2 PAM-2 -9.7 and D2 antag 53.1*.
`CCOc1ccc(NC(=O)CN2CCN(c3ccccc3C)CC2)cc1S(=O)(=O)N1CCCC1` gave D2 ag-1 0.6, D2 ag-2 -0.5, D2 PAM-1 -26.4, D2 PAM-2 -27.8 and D2 antag 34.7*.
